In PubChem BioAssay (NCI) one finds growth data, which are given here for nine compounds.

This is part of a sample that, as a whole, favours compounds with a hit. Of some 83,000 tested, about 20% had one in any assay.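 Plates (96-well) were seeded with cells, treated with compound at one concentration, and incubated for 48 hours before percent growth was determined.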 Unmarked numbers belong to inactive results. Calls of active or inactive are those of the source. The calls were made as follows: active = growth percent below 10; inactive = the rest.

Test systems include HCT-15 colon; SNB-75 CNS; SNB-19 CNS; U251 CNS; PC-3 prostate; SK-MEL-5 melanoma; UACC-62 melanoma; LOX IMVI melanoma; SK-MEL-2 melanoma; EKVX NSCLC; SN12C renal; UO-31 renal; TK-10 renal; ACHN renal; CAKI-1 renal; A498 renal; CCRF-CEM leukemia; MOLT-4 leukemia; SK-MEL-28 melanoma; HT29 colon.
Common to all, as to assay: NCI-60 one-dose screen, 48 h (100 = growth as untreated, 0 = no growth, -100 = all killed)
Common to all, as to settings: 10 µM unless noted

For `COP(=O)(OC)C(c1ccccc1)(c1ccccc1)c1ccccc1`, the growth was 107% in the test with HCT-15 colon; 108% with SNB-75 CNS; 99.9% in the test on SNB-19 CNS; 87.7% in the test on U251 CNS; 75.2% with PC-3 prostate; 89.5% in the test on SK-MEL-5 melanoma. Also, the growth in the test on UACC-62 melanoma was 70.9%; in the test with LOX IMVI melanoma, 84.2%; in the test on SK-MEL-2 melanoma it was 101%; with EKVX NSCLC, 101%; in the test on SN12C renal, 97.7%; with UO-31 renal, 113%. Also, the growth in the test with TK-10 renal is 69%; in the test on ACHN renal, 107%; in the test on CAKI-1 renal, 83%; in the test on A498 renal, 93%; in the test with CCRF-CEM leukemia it was 84.3%; in the test on MOLT-4 leukemia, 46.5%.
Take `Cc1ccc(C(NC(=O)c2ccccc2)c2ccc3cccnc3c2O)cc1` (configuration not stated): the growth was 28.9% with HCT-15 colon; 33.3% with SNB-75 CNS; 19.9% in the test on SNB-19 CNS; 26.1% in the test on PC-3 prostate; -42.3% (active) with SK-MEL-5 melanoma; -8.42% (active) with UACC-62 melanoma. The growth in the test with LOX IMVI melanoma was 11.1%; in the test with SK-MEL-28 melanoma, 30.8%; in the test on SK-MEL-2 melanoma, 18.5%; with EKVX NSCLC it was 17.3%; in the test on SN12C renal, 14.1%; in the test on UO-31 renal, -3.13% (active). In addition, the growth with TK-10 renal was 16%; with ACHN renal it was 8.26% (active); with CAKI-1 renal it was 9.05% (active); with A498 renal it was 24.9%; with CCRF-CEM leukemia, 5.39% (active); in the test with MOLT-4 leukemia, 8.31% (active).
Turning to `CCCCCCCCN(CCO)CCCCCCCC`, the growth with HT29 colon is 103%; with SNB-75 CNS it was 96.5%; in the test with SNB-19 CNS it was 113%; in the test with U251 CNS, 102%; with PC-3 prostate it was 99.3%; with SK-MEL-5 melanoma it was 98.5%. Besides, the growth in the test on UACC-62 melanoma was 109%; in the test on LOX IMVI melanoma it was 102%; in the test on SK-MEL-28 melanoma, 101%; with SN12C renal, 104%; with UO-31 renal, 80.2%; with TK-10 renal it was 109%. In addition, the growth was 96.6% in the test on ACHN renal, 109% in the test on CAKI-1 renal, 99.4% in the test with CCRF-CEM leukemia and 90.7% with MOLT-4 leukemia.
Regarding `CC(=O)/C(=C/c1ccc(Cl)cc1)C(=O)c1ccccc1`, the growth with HCT-15 colon was 79.3%; with SNB-75 CNS it was 81.6%; in the test on SNB-19 CNS it was 91.1%; in the test on PC-3 prostate, 68.5%; in the test with SK-MEL-5 melanoma, 94.2%; in the test on UACC-62 melanoma, 82.1%. The growth was -43.9% (active) in the test on LOX IMVI melanoma; 95.5% in the test on SK-MEL-28 melanoma; 85.4% in the test on SN12C renal; 65.5% in the test with UO-31 renal; 101% in the test with TK-10 renal; 99.4% with ACHN renal. Also, the growth is 85.2% with CAKI-1 renal and 62% in the test on MOLT-4 leukemia.
Take `COc1ccc(-c2cc(-c3cccnc3)nc(S(=O)(=O)CC(=O)Nc3ccc(C)cc3)c2C#N)cc1OC`: the growth in the test with HCT-15 colon was 95.1%; in the test on SNB-75 CNS it was 78.7%; with SNB-19 CNS, 94.6%; in the test with PC-3 prostate it was 83.7%; in the test with SK-MEL-5 melanoma, 72%; with UACC-62 melanoma it was 99.4%. Also, the growth with LOX IMVI melanoma is 88.9%; in the test on SK-MEL-28 melanoma, 102%; in the test with SN12C renal, 97.2%; with UO-31 renal it was 59.8%; in the test with ACHN renal, 98.3%; in the test on CAKI-1 renal, 91.2%. Further, the growth with A498 renal was 57.3%; with CCRF-CEM leukemia, 100%; in the test on MOLT-4 leukemia, 75.2%.
Consider `CC(=O)Nc1c(Cl)cc2c(c1Cl)Cc1cc([N+](=O)[O-])ccc1-2`, for which the growth in the test with HCT-15 colon is 101%; in the test on SNB-75 CNS, 36.6%; in the test on SNB-19 CNS it was 95.8%; with U251 CNS it was 89%; with PC-3 prostate it was 72.6%; in the test with SK-MEL-5 melanoma, 55.9%. Moreover, the growth was 65.3% with UACC-62 melanoma; 86.2% in the test on LOX IMVI melanoma; 102% with SK-MEL-28 melanoma; 42.2% with EKVX NSCLC; 97.1% with SN12C renal; 86.3% with UO-31 renal. In addition, the growth in the test on ACHN renal was 79.5%; with A498 renal it was 88.8%; in the test on CCRF-CEM leukemia it was 57.2%.
`Cc1cc(C)cc(S(=O)(=O)n2ccc(-c3ccc4c(c3)CCC(C)(C)O4)n2)c1`: the growth in the test on HCT-15 colon is 82.3%; with SNB-75 CNS, 87.2%; in the test with SNB-19 CNS it was 94.6%; in the test with U251 CNS, 85.6%; with PC-3 prostate, 82.4%; with SK-MEL-5 melanoma, 82.9%. The growth in the test with UACC-62 melanoma is 73.9%; in the test on LOX IMVI melanoma, 95%; with SK-MEL-28 melanoma it was 102%; in the test on SN12C renal, 88%; in the test on UO-31 renal it was 75%; with ACHN renal it was 92.8%. For the same compound, the growth in the test on A498 renal is 63%; in the test on CCRF-CEM leukemia it was 96.3%; in the test on MOLT-4 leukemia, 91.4%.
As to `C=C1CC[C@@H]2[C@](C)(COC(C)=O)[C@H](OC(C)=O)CC[C@@]2(C)[C@@H]1CC(NCc1ccccc1)C1=CCOC1=O` (some centres not stated), the growth with HCT-15 colon was 41%; in the test with SNB-75 CNS, 76.9%; with SNB-19 CNS, 68.2%; with U251 CNS, 47.6%; in the test with PC-3 prostate, 10.1%; in the test with LOX IMVI melanoma, 44.6%. The growth in the test on SK-MEL-28 melanoma is 68.6%; in the test with EKVX NSCLC, 53.9%; in the test with SN12C renal it was 58.2%; in the test with UO-31 renal it was 29.1%; in the test with ACHN renal, 46.4%; in the test with CAKI-1 renal, 49.6%. In addition, the growth in the test on A498 renal is 56.2%; in the test on CCRF-CEM leukemia, 20.9%; with MOLT-4 leukemia, -3.86% (active).
With `Nc1c(C(=O)Nc2cccc(Cl)c2)sc2nc3c(cc12)C(O)CCC3` (configuration not stated), the growth was 18.8% in the test with HCT-15 colon; 28.8% with SNB-75 CNS; 65.9% in the test with SNB-19 CNS; 17.4% in the test with U251 CNS; 28.5% in the test with PC-3 prostate; 28.7% with SK-MEL-5 melanoma. Moreover, the growth in the test on UACC-62 melanoma was 44.6%; in the test on LOX IMVI melanoma it was 48.1%; with SK-MEL-28 melanoma it was 55.8%; in the test with SN12C renal it was 35.5%; in the test on UO-31 renal it was 41.9%; in the test with ACHN renal, 43.3%. Further, the growth in the test on CAKI-1 renal was 37%; with A498 renal it was -10.6% (active); in the test on CCRF-CEM leukemia it was 15.7%; with MOLT-4 leukemia it was 16.3%.
